Screening results (PubChem)
Cruzain inh Det: qHTS Assay for Promiscuous and Specific Inhibitors of Cruzain (with detergent) | Cruzipain (Trypanosoma cruzi), P25779 | purified cruzain, Z-FR-AMC fluorescence, 0.01% Triton | Potency, µM, inactives show max response, negative = inhibition, actives largely listed as inhibitors | actives 0.43% (n = 200,000);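 note: plate controls were neutral wells for no effect and buffer without enzyme for full effect; nearly all actives have a fitted effect of over 40% in size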
Target sequence (P25779 123-467 limits assumed): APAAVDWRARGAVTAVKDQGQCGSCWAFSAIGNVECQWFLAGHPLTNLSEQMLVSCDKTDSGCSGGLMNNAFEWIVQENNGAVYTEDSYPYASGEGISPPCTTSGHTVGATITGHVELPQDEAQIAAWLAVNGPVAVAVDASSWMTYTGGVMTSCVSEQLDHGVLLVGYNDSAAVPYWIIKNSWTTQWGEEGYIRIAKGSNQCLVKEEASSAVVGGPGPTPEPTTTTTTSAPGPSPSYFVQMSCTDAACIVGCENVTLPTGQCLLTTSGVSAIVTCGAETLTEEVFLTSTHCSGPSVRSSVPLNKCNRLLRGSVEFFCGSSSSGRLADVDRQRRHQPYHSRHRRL
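Z-FR-AMC hydrolysis (2 uM substrate) by cruzain (1.5 nM) monitored kinetically at ex 360/em 450 nm after 15 min room-temperature compound exposure; 0.01% Triton X-100, pH 5.5, 5 mM DTT.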
Cruzain inh noDet: qHTS Assay for Promiscuous and Specific Inhibitors of Cruzain (without detergent); AID 1476, 2009; purified cruzain, Z-FR-AMC fluorescence, no detergent; Potency, µM, inactives show max response, negative = inhibition, most hits filed as inhibitors; Cruzipain (Trypanosoma cruzi), P25779; actives 2.3% (n = 200,000);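 note: plate controls were enzyme without inhibitor for no effect and buffer without enzyme for full effect; nearly all actives have a fitted effect of over 40% in size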
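Detergent-free condition (0.00005% Triton X-100) in acetate buffer pH 5.5 with DTT. 1.5 nM enzyme and compound were pre-mixed 15 min, then 2 uM Z-FR-AMC substrate added; reaction progress from fluorescence change between first and third reads (60 s).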
The depositor's hits bear a star; u = inconclusive. Only some compounds are listed: those with a hit (about 2.4% of all), similar ones and a draw of the others. Calls come from the whole dose curve; as a rule, active = well fitted curve in the direction sought with a large enough effect; inconclusive = small, poorly fitted or top-dose-only effect, or another doubt; inactive = no such curve, though single readings can be large; an effect the other way counts as inactive or inconclusive. Potency is the fitted concentration of half-maximal effect.

SMILES	Cruzain inh Det	Cruzain inh noDet
c1cnc2c(-c3nccc4c3[nH]c3ccccc34)cccc2c1	-4%	-21%
Cc1ccc2c(c1)N(C(=O)CCC(=O)NCc1ccccc1Cl)CC(C)O2 (configuration not stated)	-2%	-3%
Cc1sc2ncnc(SCC(=O)c3ccc4c(c3)OCCO4)c2c1-c1ccccc1	-2%	32µM*
CC(=O)Nc1ccc(NC(=O)COC(=O)Cc2cccs2)cc1	-1%	1%
O=C(Cn1c(SCC(=O)N2CCc3ccccc3C2)nc2ccccc21)NC1CCCC1	7%	-9%
O=S(=O)(c1ccc(NC(=S)NCCC(c2ccccc2)c2ccccc2)cc1)N1CCOCC1	-12%	25µM*
Cc1cccc(C)c1NC(=O)COC(=O)c1c2c(nc3ccccc13)/C(=C\c1ccc3c(c1)OCO3)CCC2	-1%	7.9µM*
O=C(COC(=O)CNC(=O)c1cccc(F)c1)NCCC1=CCCCC1	16µM*	13µM*
COc1ccc(OC)c(NC(=O)CC2SC(=Nc3ccc(F)cc3)N(CCC3=CCCCC3)C2=O)c1 (configuration not stated)	-7%	20µM*
O=C(NCc1ccco1)c1ccc2c(c1)N(Cc1c(F)cccc1Cl)C(=O)c1ccccc1S2	-3%	u
COc1ccc2ccc(=O)oc2c1CC=C(C)C	-10%	4%
CC(Oc1ccc(Cl)cc1Cl)C(=O)NCCCCc1ccccc1 (configuration not stated)	-8%	14%
Cc1ccc(C(=O)c2cnc3cc4c(cc3c2S(=O)(=O)c2ccccc2)OCCO4)cc1	-7%	u
COc1cc(OC)c(NC(=O)c2ccc3c(c2)N(Cc2ccc(C)cc2)CCS3)cc1Cl	-4%	7.9µM*
COc1ccc(CCn2c(C)cc(C(=O)CSc3nnc(N)s3)c2C)cc1	-3%	u
CN(C)c1nc(N(C)C)nc(N(C)C)n1	4%	-2%
O=C(COC(=O)CSc1cc(Cl)ccc1Cl)Nc1ncc(C(F)(F)F)cc1Cl	-23%	-6%
CCOC(=O)CNC(=O)O[C@@H]1C(=O)c2ccc(OC)cc2O[C@H]1c1ccc2c(c1)OCO2	1%	8%
CS(=O)(=O)N(Cc1ccccc1)c1ccc(C(=O)NCc2cccnc2)cc1	2%	-2%
O=C(CSc1ncnc2scc(-c3ccccc3)c12)N1CCN(c2ccccc2F)CC1	-4%	32µM*
CC(=O)N1CCc2cc(Br)cc(S(=O)(=O)NCCCN3CCC(C)CC3)c21	5%	0%
Cc1ccc(Nc2nc(N)nc(CN3CCN(Cc4ccc5c(c4)OCO5)CC3)n2)cc1	1%	-15%
COc1ccc(-c2noc(N3CCC(C(=O)N4CCN(c5cccc(C)c5C)CC4)CC3)n2)cc1	2%	-4%
Cc1cc(C)nc(Sc2nc(C)nc3c2oc2ccccc23)n1	-9%	-10%
Cc1ccc(S(=O)(=O)NCC(c2ccc(N(C)C)cc2)N2CCOCC2)cc1 (configuration not stated)	-1%	9%
SMILES	Cruzain inh Det	Cruzain inh noDet
CCOC(=O)c1c(NC(=S)Nc2ccccc2)sc2c1CC(C)(C)SC2	-4%	13µM*
COc1ccc(-n2c(SCC(=O)c3ccc(Cl)cc3)nc3c([nH]c4ccccc43)c2=O)cc1	-3%	-5%
COc1ccc(N(CC(=O)N/N=C/c2ccc(-c3ccc([N+](=O)[O-])cc3)o2)S(=O)(=O)c2ccc(C)cc2)cc1Cl	4%	6.3µM*
COc1cc(/C=C/C(=O)c2ccc(NS(=O)(=O)c3ccc(C)cc3)cc2)cc(OC)c1O	-6%	u
Nc1nc2ccccc2nc1N	-19%	20µM*
Cc1sc(/C=C2\C(=O)ON=C2c2ccccc2)cc1Br	u	25µM*
COC(=O)c1sccc1NC(=O)c1cc(-c2ccc(C)cc2)nc2ccccc12	-4%	u
COc1cccc(OC)c1-c1nn2c(-c3cc(-c4ccccc4)n[nH]3)nnc2s1	1.8µM*	20µM*
CC(=O)c1ccc(-c2nc3ccccc3n2C)o1	-27%	16µM*
CSc1ccc(/C=C/c2nc3ccccc3n2S(=O)(=O)c2cccc(Cl)c2)cc1	-11%	-1%
COc1ccc(-c2nnc(SCC(=O)N3CCc4ccccc43)o2)cc1OC	-1%	-2%
O=C(CSc1nc2ccc(NC(=O)CSc3nnnn3Cc3ccccc3)cc2s1)Nc1ccccc1	-1%	10µM*
Cc1cc(N2CCOCC2)nc2ccc(NC(=O)CCC(=O)N3CCCCC3)cc12	4%	-2%
O=C(CCc1ccccc1)N/N=C/c1cc(Br)ccc1O	-5%	20µM*
CCOc1ccc2cc(C#N)c(SCC(=O)NC(C)CC)nc2c1 (configuration not stated)	3%	13µM*
CC1=C(c2ccc(C)c(C)c2)S(=O)(=O)N(Cc2ccc(C(=O)NC(C)c3ccccc3)cc2)C1=O (configuration not stated)	-4%	4%
O=C(/C=C/c1ccc(Cl)cc1)N1CCN(c2ccccn2)CC1	1%	19%
O=C(OC1CSc2nc3ccccc3n2C1)c1ccco1 (configuration not stated)	-4%	-15%
c1ccc(OCc2nnc3sc(C4COc5ccccc5O4)nn23)cc1 (configuration not stated)	-11%	-21%
N#Cc1c(N2CCCC(O)C2)nc(N)c2c(N)nc3c(c12)CC(=O)N3C12CC3CC(CC(C3)C1)C2 (configuration not stated)	-15%	2%
O=C(Nc1ccccc1)Nc1nnc(CSCc2ccccc2Cl)s1	-3%	u
O=S(=O)(c1ccc2nc(Nc3ccc(F)cc3)ccc2c1)N1CCCC1	1%	-4%
COC(=O)COc1ccc(S(=O)(=O)Nc2ccc3c(c2)OCO3)cc1Cl	-3%	-9%
CCOC(=O)C1=C(C)N=c2s/c(=C\c3cccn3C)c(=O)n2C1c1cccc(OC)c1OC (configuration not stated)	-9%	u
CC(C)C(=O)c1cc2c(cc1NC(=O)Nc1cccc3ccccc13)OCCO2	-2%	25%
SMILES	Cruzain inh Det	Cruzain inh noDet
CC(/C=N\Nc1nnc2c(n1)[nH]c1c(C)cccc12)=C\c1ccco1	2%	4µM*
COC(=O)c1cc2occc2n1Cc1nc(-c2ccccc2F)oc1C	0%	12%
COc1ccc(S(=O)(=O)Nc2ccc(-c3cn4c(C)csc4n3)cc2)cc1	-4%	25µM*
CC(C)c1ccc(NC(=O)Cn2cc(S(=O)(=O)N3CCN(c4ccccc4F)CC3)c3ccccc3c2=O)cc1	-2%	7.9µM*
CC1(C)Cc2ccccc2-c2nnc(SCC(=O)N3CCc4ccccc43)n21	8%	-11%
COc1cccc(/C=N/NC(N)=S)c1OCc1cccc(Cl)c1	-24%	5µM*
